Test results taken from PubChem BioAssay (Tox21).
Values joined by “and” are separate entries in the source; they are usually repeats but may differ in a detail not shown here. Equal values may be shown once. Results filed as inconclusive are left out. Where a call stands in place of a potency, no number is given. Some structures have more than one record in an assay (separate samples or runs), and their calls can disagree. Active and inactive are the calls of the source. The call rests on the fitted dose curve; in most records, active means well fitted curve in the direction sought with a large enough effect in the repeat runs; inconclusive means weak or mixed curves; inactive means no such curve, though single readings can be large; an effect the other way counts as inactive or inconclusive.

Tested on: not listed separately
Test: qHTS assay to identify small molecule antagonists of the retinoic acid receptor (RAR) signaling pathway (AID 1159552; further: nearly all actives have a fitted effect of over 50% in size)
Conditions: C3RL4 RARE luciferase reporter, retinol-stimulated, 6 h; series mostly up to 92.4 µM; activity, negative = inhibition: at the top concentration
Method in brief: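 Antagonism of retinol-induced RARE reporter activity was measured in C3RL4 cells. Exposure to compounds and 1 uM final retinol lasted 6 hr at 37 C, with luminescence as endpoint.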
For `Oc1ccc(Cl)cc1`, the Potency was “inactive”. In the case of `C=C(C)C(=O)OCC(CC)CCCC` (stereo not given), the Potency is reported as “inactive”. With `COP(=S)(OC)Oc1ccc(SC)c(C)c1` the Potency was “inactive”. In the case of `C=CC(=O)OCC(CC)CCCC` (stereo not given), the Potency is reported as “inactive”. For `Cc1cccc(C)c1N`, the Potency was “inactive”. In the case of `CC(=O)C1CCOC1=O` (stereo not given), the Potency is reported as “inactive”. In the case of `C[C@]12CC[C@H](O)CC1=CC[C@@H]1[C@@H]2CC[C@]2(C)C(=O)CC[C@@H]12`, the Potency is reported as “inactive”. In the case of `O=[N+]([O-])c1cc([As](=O)(O)O)ccc1O`, the Potency is reported as “inactive”. For `O=C(O)c1cc(Oc2ccc(C(F)(F)F)cc2Cl)ccc1[N+](=O)[O-]`, the Potency was “inactive”.

Tested on: not listed separately
Test: qHTS assay to identify small molecule agonists of the retinoic acid receptor (RAR) signaling pathway (AID 1159553); further: potency means the concentration at half of the fitted maximal effect
Conditions: C3RL4 RARE luciferase reporter, agonist, 6 h; series mostly up to 73.3 µM; activation: at the top concentration
Method in brief: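 Reporter readout comes from luciferase under RARE control in C3RL4 cells; compound exposure lasts 6 hr at 37 C in 5% CO2, and luminescence is recorded following a 30 min room-temperature incubation with reagent.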
With `Oc1ccc(Cl)cc1` the Potency was “inactive”. For `C=C(C)C(=O)OCC(CC)CCCC` (stereo not given), the Potency was “inactive”. For `COP(=S)(OC)Oc1ccc(SC)c(C)c1`, the Potency was 19.3 µM (active). For `Cc1cccc(N)c1`, the Potency was “inactive”. In the case of `C=CC(=O)OCC(CC)CCCC` (stereo not given), the “activation” value is reported as 2.23% (inactive). In the case of `Cc1cccc(C)c1N`, the Potency is reported as “inactive”. For `CC(=O)C1CCOC1=O` (stereo not given), the Potency was “inactive”. With `C[C@]12CC[C@H](O)CC1=CC[C@@H]1[C@@H]2CC[C@]2(C)C(=O)CC[C@@H]12` the Potency was “inactive”. With `O=[N+]([O-])c1cc([As](=O)(O)O)ccc1O` the Potency was “inactive”. For `O=C(O)c1cc(Oc2ccc(C(F)(F)F)cc2Cl)ccc1[N+](=O)[O-]`, the Potency was “inactive”.

Tested on: not listed separately
Test: qHTS assay to identify small molecule antagonists of the estrogen related receptor (ERR) signaling pathway from Tox21 library - cell viability counter screen (AID 1224834); further: nearly all actives have a fitted effect of over 30% in size
Conditions: ERR reporter cells viability, CellTiter-Fluor, 17.5 h; series mostly up to 92.4 µM; viability change, negative = cytotoxic: at the top concentration
Method in brief: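 After 17.5 h of compound exposure at 37 C, ERR cells are incubated with CellTiter-Fluor for 30 min and fluorescence intensity serves as the viability measure.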
With `COP(=S)(OC)SCN1C(=O)c2ccccc2C1=O` the Potency was “inactive”. In the case of `Cc1ccccc1N`, the Potency is reported as “inactive”. With `Cc1cccc(N)c1` the Potency was “inactive”. With `CCOP(=S)(OCC)Oc1cc(C)nc(C(C)C)n1` the Potency was “inactive”. For `Nc1ccc([As](=O)(O)O)cc1`, the Potency was “inactive”. With `CC12CC1(C)C(=O)N(c1cc(Cl)cc(Cl)c1)C2=O` (stereo not given) the Potency was “inactive”. For `OCc1ccco1`, the Potency was “inactive”. In the case of `O=C(O)C1C(C(=O)O)C2(Cl)C(Cl)=C(Cl)C1(Cl)C2(Cl)Cl` (stereo not given), the Potency is reported as “inactive”. For `CC(C)(C)C(=O)CCl`, the Potency was “inactive”. For `C[C@]12CC[C@H](O)CC1=CC[C@@H]1[C@@H]2CC[C@]2(C)C(=O)CC[C@@H]12`, the “viability change, negative = cytotoxic” value was 1.64% [at 42.5 µM] (inactive). In the case of `O=C(O)COc1ccccc1`, the Potency is reported as “inactive”. For `CCNc1nc(Cl)nc(NC(C)C)n1`, the Potency was “inactive”. For `O=[N+]([O-])c1ccc(Cl)cc1`, the Potency was “inactive”.

Target: Luciferin 4-monooxygenase (Photinus pyralis) (UniProt P08659)
Sequence (P08659 whole entry, looked up): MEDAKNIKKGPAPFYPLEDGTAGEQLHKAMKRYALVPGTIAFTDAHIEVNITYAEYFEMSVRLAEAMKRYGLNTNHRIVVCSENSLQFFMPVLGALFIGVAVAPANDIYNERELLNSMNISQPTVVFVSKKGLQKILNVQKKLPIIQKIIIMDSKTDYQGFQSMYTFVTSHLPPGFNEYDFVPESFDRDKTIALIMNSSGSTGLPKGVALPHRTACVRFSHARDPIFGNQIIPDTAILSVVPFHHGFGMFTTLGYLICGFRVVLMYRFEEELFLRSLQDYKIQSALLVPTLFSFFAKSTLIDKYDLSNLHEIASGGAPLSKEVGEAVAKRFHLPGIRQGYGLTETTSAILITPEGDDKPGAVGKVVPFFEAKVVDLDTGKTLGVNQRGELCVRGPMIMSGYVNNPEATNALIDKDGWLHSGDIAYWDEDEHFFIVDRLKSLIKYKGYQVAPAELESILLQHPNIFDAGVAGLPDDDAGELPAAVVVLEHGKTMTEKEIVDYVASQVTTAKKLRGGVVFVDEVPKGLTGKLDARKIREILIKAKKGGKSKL
Test: qHTS assay to identify small molecule inhibitors of firefly luciferase (AID 1224835); further: nearly all actives have a fitted effect of over 25% in size; further: potency means the concentration at half of the fitted maximal effect
Conditions: purified P. pyralis luciferase, luminescence inhibition; series mostly up to 115 µM; activity change, negative = inhibition: at the top concentration
Method in brief: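 Inhibition of purified Photinus luciferase is measured by luminescence. Substrate levels (D-luciferin, ATP) sit at their KM values. Each compound is tested in a concentration series.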
With `COP(=S)(OC)SCN1C(=O)c2ccccc2C1=O` the Potency was 71.5 µM (active) and 63.3 µM (active) and inactive. For `Cc1ccccc1N`, the Potency was “inactive”. In the case of `C=C(C)C(=O)OCC(CC)CCCC` (stereo not given), the Potency is reported as “inactive”. In the case of `Cc1cccc(N)c1`, the Potency is reported as “inactive”. For `CCOP(=S)(OCC)Oc1cc(C)nc(C(C)C)n1`, the Potency was “inactive”. For `Sc1ccccc1`, the Potency was “inactive”. In the case of `Nc1ccc([As](=O)(O)O)cc1`, the Potency is reported as “inactive”. For `c1ccc2c(c1)CCCC2`, the Potency was “inactive”. In the case of `O=C(O)C(Br)Br`, the Potency is reported as “inactive”. In the case of `CC12CC1(C)C(=O)N(c1cc(Cl)cc(Cl)c1)C2=O` (stereo not given), the Potency is reported as “inactive”. With `Nc1cccc(Cl)c1` the Potency was “inactive”. With `Cc1cccc(C)c1N` the Potency was “inactive”. In the case of `NNc1ccccc1`, the Potency is reported as “inactive”. For `CCCOC(=O)c1ccccc1C(=O)OCCC`, the Potency was “inactive”. In the case of `OCc1ccco1`, the Potency is reported as “inactive”. In the case of `O=C(O)CCCc1ccc(N(CCCl)CCCl)cc1`, the Potency is reported as “inactive”. In the case of `CC(=O)C1CCOC1=O` (stereo not given), the Potency is reported as “inactive”. With `CC(=O)/C=C/c1ccccc1` the Potency was “inactive”. In the case of `CC(C)CCCCCCOC(=O)c1ccccc1C(=O)OCCCCCCC(C)C`, the Potency is reported as “inactive”. For `O=C(O)C1C(C(=O)O)C2(Cl)C(Cl)=C(Cl)C1(Cl)C2(Cl)Cl` (stereo not given), the “activity change, negative = inhibition” value was -0.0647% (inactive). For `CC(C)(C)C(=O)CCl`, the Potency was “inactive”. With `C[C@]12CC[C@H](O)CC1=CC[C@@H]1[C@@H]2CC[C@]2(C)C(=O)CC[C@@H]12` the Potency was “inactive”. With `O=C(O)COc1ccccc1` the Potency was “inactive”. For `O=[N+]([O-])c1cc([As](=O)(O)O)ccc1O`, the Potency was “inactive”. With `O=C(O)c1cc(Oc2ccc(C(F)(F)F)cc2Cl)ccc1[N+](=O)[O-]` the Potency was “inactive”. In the case of `CCNc1nc(Cl)nc(NC(C)C)n1`, the Potency is reported as “inactive”. With `O=S(=O)(O)OOS(=O)(=O)O` the Potency was “inactive”. With `O=[N+]([O-])c1ccc(Cl)cc1` the Potency was “inactive”.
